# GALK inhibitor: GALK (human) enzyme inhibition. 44,000 tested, under 10 active. P51570. recombinant GALK, Kinase-Glo ATP luminescence, 1 h. Potency, µM (titrated, usually from 57.5 µM), without a hit: top-dose activity, negative = inhibition, most hits filed as inhibitors;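 further: plate controls were full GALK reaction for no effect and reaction lacking GALK for full effect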
#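 Luminescent ATP-depletion readout (Kinase-Glo Plus) after 1 h room-temperature incubation of human GALK (5 nM) with galactose 100 µM and ATP 35 µM, pH 8.0 HEPES/Mg2+ buffer; compounds tested in qHTS format.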
# NTMT1 inhibitor: blocks human N-terminal methyltransferase 1 activity; 2.5% of 59,000 active; NTMT1 MTase-Glo SAH luminescence, purified enzyme; Potency, µM (highest dose often 114 µM), for inactives: at the highest dose activity change, negative = inhibition, hits mostly inhibitors; Q9BV86;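 further: potency means the concentration at half of the fitted maximal effect; plate controls were DMSO vehicle for no effect and no enzyme for full effect; nearly all actives have a fitted effect of over 65% in size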
# Target sequence (Q9BV86 whole entry, looked up): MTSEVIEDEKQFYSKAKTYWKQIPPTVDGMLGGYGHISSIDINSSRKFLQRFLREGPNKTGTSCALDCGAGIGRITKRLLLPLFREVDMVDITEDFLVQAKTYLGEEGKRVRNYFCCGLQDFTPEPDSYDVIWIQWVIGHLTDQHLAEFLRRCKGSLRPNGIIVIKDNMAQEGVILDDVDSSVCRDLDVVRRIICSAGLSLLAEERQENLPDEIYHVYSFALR
# B2AR arrestin ag: beta-arrestin recruitment by human beta2-adrenergic receptor ligands. HTLA Tango cells, beta-arrestin recruitment, luciferase luminescence, 18 h. 44,000 tested, under 10 active. P07550. AID 1347077. Potency, µM (titrated, usually from 46.1 µM), hits mostly activators;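 further: potency means the concentration at half of the fitted maximal effect; 0% = DMSO and full agonism = EC100 isoproterenol or metaproterenol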
#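 Tango cell line, 1% FBS DMEM; cpd titration up to 46 microM; 18 hr, 37 degrees C, 5% CO2. Luciferin/ATP substrate mix added, 15 min RT, luminescence. %Activity, CRC fitting, curve-class categorization.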
# DRV1 agonist: GPR32 (DRV1) agonism, beta-arrestin recruitment; AID 1346428; 2.5% of 48,000 active; O75388; CHO-K1 GPR32 beta-arrestin PathHunter luminescence, 90 min; zero percent set by DMSO-only wells; activation, % at 76.9 µM;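 active means activation of at least 60% and not above a set upper limit, about 1 call in 100 departs from these limits; inconclusive means activation of 40% to 60%, or above that upper limit; inactive means activation under 40%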; further: 0% is about no effect
#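 Readings come from a cell-based beta-arrestin complementation format: CHO-K1 GPR32 stable cells (2,500/well) treated 90 min with compounds, then beta-Gal substrate added for 1 h before chemiluminescence imaging.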
# SKOV3 invasion: inhibitors of ovarian cancer cell adhesion and invasion in omental model; SKOV3ip1-GFP adhesion/invasion on 3D omental model, fluorescence; Potency, µM (series often up to 45.8 µM), without a hit: top-dose activity change, negative = inhibition, actives largely listed as inhibitors; 0.1% of 46,000 active;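 further: potency means the concentration at half of the fitted maximal effect; plate controls were DMSO wells for no effect and tomatine positive control wells for full effect; nearly all actives have a fitted effect of over 65% in size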
#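 A 3D layer of primary human omental fibroblasts, mesothelial cells, fibronectin and collagen I, grown 48 hr, received SKOV3ip1-GFP cells in serum-free medium plus compounds at 0.36-46 umol/L. After 2 hr RT and 16 hr 37 C, fixed adherent GFP cells were counted; normalized to DMSO and tomatine.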
# TSG101-PTAP inh: blocks PTAP binding to human TSG101, validation; Q99816; Potency, µM (top dose mostly 115 µM), actives largely listed as inhibitors; Fluorescence polarization, FITC-PTAP peptide/Tsg101, 20 min; AID 1347069; 44,000 tested, under 10 active; further: potency means the concentration at half of the fitted maximal effect; 0% is about no effect
#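 The Tsg101 binding domain, at 10 uM final, is mixed with compound and a FITC peptide bearing the PTAP motif (50 nM final). After 20 min at r.t., polarization is measured; actives defined by CRC class, efficacy cut-off 60% inhibition.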
# CLK4 KinaseGlo: inhibits human CLK4 kinase in Kinase-Glo confirmation; 90% of 90 active; Potency, µM (titrated, usually from 76.9 µM), inactives show top-dose activity, negative = inhibition, hits mostly inhibitors; AID 493204; shares compounds with NTMT1 inhibitor; recombinant Clk4, Kinase-Glo ATP luminescence, 4.5 h
# Sfp PPTase inh: inhibits purified B. subtilis Sfp PPTase; purified Sfp PPTase enzyme activity, qHTS; Potency, µM (highest dose often 114 µM), without a hit: top-dose activity change, negative = inhibition, most hits filed as inhibitors; shares compounds with NTMT1 inhibitor; 78% of 230 active
# HM489 growth: B. subtilis HM489 growth inhibition. shares compounds with NTMT1 inhibitor. B. subtilis HM489 (acpS-) growth, BacTiter-Glo, 5 h. Potency, µM (highest dose often 114 µM), for the others: at the top dose activity change, negative = inhibition, most hits filed as inhibitors. 50% of 220 active
# Sfp gel opt: inhibits B. subtilis Sfp PPTase in gel assay; shares compounds with NTMT1 inhibitor; 54% of 220 active; Potency, µM (highest dose often 250 µM), for the others: at the highest dose activity change, negative = inhibition, actives largely listed as inhibitors; purified Sfp PPTase, gel-based product detection; AID 540355
# Sfp inh gel: Sfp phosphopantetheinyl transferase inhibition, gel detection | shares compounds with NTMT1 inhibitor | purified Sfp PPTase, gel-based product detection | Potency, µM (doses to about 250 µM), without a hit: at the highest dose activity change, negative = inhibition, actives largely listed as inhibitors | 90% of 45 active | AID 602362
# Sfp inh SAR2: inhibits B. subtilis Sfp PPTase in second SAR round | shares compounds with NTMT1 inhibitor | purified Sfp enzyme, PPTase activity, qHTS | Potency, µM (top dose mostly 57.1 µM), without a hit: top-dose activity change, negative = inhibition, actives largely listed as inhibitors | 87% of 230 active | AID 602370
# hGST ctr: inhibits hGST A1-1 in Sfp inhibitor counter-screen; shares compounds with NTMT1 inhibitor; hGST A1-1 enzyme activity counter-screen, qHTS; Potency, µM (doses to about 114 µM), for the others: at the highest dose activity change, negative = inhibition, usual class: inhibitors; 55 tested, under 10 active; AID 602391
# HSD17B4 counter: HSD17B4 (human) inhibition, HPGD counter-screen | purified HSD17B4, estradiol/NAD+, NADH fluorescence | Potency, µM (top dose mostly 57.1 µM), for inactives: at the top dose activity change, negative = inhibition, actives largely listed as inhibitors | shares compounds with NTMT1 inhibitor | 10% of 230 active | AID 743187
# ALDH1A1 counter: ALDH1A1 (human) inhibition, HPGD counter-screen. Potency, µM (highest dose often 57.1 µM), inactives show top-dose activity change, negative = inhibition, usual class: inhibitors. shares compounds with NTMT1 inhibitor. recombinant ALDH1A1, NADH fluorescence, propionaldehyde/NAD+. 93% of 230 active
# Target sequence (P00352 whole entry, looked up): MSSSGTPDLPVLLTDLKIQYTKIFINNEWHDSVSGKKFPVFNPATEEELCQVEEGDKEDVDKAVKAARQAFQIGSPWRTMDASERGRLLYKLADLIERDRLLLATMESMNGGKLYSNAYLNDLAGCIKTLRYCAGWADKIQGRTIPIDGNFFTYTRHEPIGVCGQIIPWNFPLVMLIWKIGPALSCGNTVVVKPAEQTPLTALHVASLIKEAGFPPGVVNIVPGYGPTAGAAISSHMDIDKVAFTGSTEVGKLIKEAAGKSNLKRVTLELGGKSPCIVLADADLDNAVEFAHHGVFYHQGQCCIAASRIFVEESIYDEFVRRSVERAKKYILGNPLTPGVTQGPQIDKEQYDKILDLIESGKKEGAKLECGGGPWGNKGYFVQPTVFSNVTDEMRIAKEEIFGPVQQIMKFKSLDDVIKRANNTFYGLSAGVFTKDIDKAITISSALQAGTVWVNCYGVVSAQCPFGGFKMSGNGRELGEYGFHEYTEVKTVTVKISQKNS
# NNMT counter: human NNMT inhibition, NTMT1 counter-screen; shares compounds with NTMT1 inhibitor; NNMT MTase-Glo luminescence, SAH detection; Potency, µM (top dose mostly 57.1 µM), for inactives: at the top dose activity, negative = inhibition, usual class: inhibitors; AID 1645878; 10% of 120 active
# Numbers without * were called inactive; i = inactive; ? = inconclusive; · = no result shown; ! = not confirmed by another sample; [ ] = remark or other dose. Sampled rows, rich in hits. Any-hit rate of the full collection: about 3.8%. Unless noted, the call rests on the fitted dose curve; in most records, active means well fitted curve in the direction sought with a large enough effect; inconclusive means small, poorly fitted or top-dose-only effect, or another doubt; inactive means no such curve, though single readings can be large; an effect the other way counts as inactive or inconclusive.
SMILES,GALK inhibitor,NTMT1 inhibitor,B2AR arrestin ag,DRV1 agonist,SKOV3 invasion,TSG101-PTAP inh,NNMT counter,others
S=C(Nc1cc(Cl)ccn1)N1CCN(c2ccc3ccccc3n2)CC1,·,?,·,·,·,·,·,Sfp PPTase inh=?;HM489 growth=26µM*;Sfp gel opt=?;Sfp inh SAR2=7.2µM*;HSD17B4 counter=-23%;ALDH1A1 counter=i
COC(=O)C1=C(C)N=C2SCCC(=O)N2C1c1ccc(OCc2ccccc2)c(OC)c1 (stereo unspecified),0%,3%,i,-4,-5%,i,·,
Cc1ccnc(NC(=S)N[C@@H]2CCN(c3cccc(C(F)(F)F)c3)C2)c1,·,16%,·,·,·,·,·,Sfp PPTase inh=?;HM489 growth=?;Sfp gel opt=19%;Sfp inh gel=0%;Sfp inh SAR2=?;hGST ctr=?;HSD17B4 counter=9%;ALDH1A1 counter=24µM*
CCc1cccc(CC)c1NC(=O)Cn1nnc2sc(-c3ccccc3)cc2c1=O,-1%,13%,i,20,-22%,i,·,
Cc1cc(C)nc(NC(=S)N2CCN(Cc3c(F)cccc3Cl)CC2)c1,·,-19%[57.5 µM],·,·,·,·,·,Sfp PPTase inh=8.3µM*;HM489 growth=-23%;Sfp gel opt=-42%;Sfp inh SAR2=?;HSD17B4 counter=-12%;ALDH1A1 counter=11µM*
Cc1ccc(S(=O)(=O)Nc2cc(Cl)c3oc4c(c3c2)C(=O)CC(C)(C)C4)cc1,0%,·,i,-2,?,i,·,
C[C@]12CC[C@@H]3c4ccc(O)c(O)c4CC[C@H]3[C@@H]1CCC2=O,·,28µM*,·,·,·,·,35µM*,
C=CCc1ccccc1OCCSc1nc(-c2ccc(C(C)(C)C)cc2)nc2cc(=O)[nH]n12,-3%,·,i,-2,?,i,·,
CCOc1ccccc1NC(=O)c1cc2c(=O)oc3ccccc3c2s1,3%,0%,i,2,-8%,i,·,
Cc1cccc(NC(=O)c2cccc(N3CCCS3(=O)=O)c2)c1,0%,-16%,i,15,-9%,i,·,
Cc1cc(C)nc(NC(=S)N2CCN(c3ccc([N+](=O)[O-])cc3Cl)CC2)c1,·,28µM*,·,·,·,·,·,Sfp PPTase inh=1.5µM*;HM489 growth=-17%;Sfp gel opt=2µM*;Sfp inh gel=1.5µM*;Sfp inh SAR2=0.81µM*;hGST ctr=0%;HSD17B4 counter=19µM*;ALDH1A1 counter=0.68µM*
N#Cc1cccc(-c2c[nH]c3ncnc(N4CCOCC4)c23)c1,·,16µM*,·,·,·,·,?,
CN(C)CCn1nnnc1SCC1=C(C(=O)O)N2C(=O)[C@@H](NC(=O)Cc3csc(N)n3)[C@H]2SC1,·,-21%[57.5 µM],·,-4,·,·,·,
COc1ccccc1N1CCN(c2ccc(=O)n(CC(=O)Nc3ccc(F)c(F)c3)n2)CC1,-2%,5%,i,1,3%,i,·,
COc1cccc(NC(=O)CC(=O)Nc2ccc3nc4n(c(=O)c3c2)CCCCC4)c1,7%,0%,i,-10,i,i,·,
N#CCNC(=O)c1ccc(-c2ccnc(Nc3ccc(N4CCOCC4)cc3)n2)cc1,·,?,·,·,-12%,·,·,
Cc1ccnc(NC(=S)N2CCNCC2)c1,·,?,·,·,·,·,·,Sfp PPTase inh=4%;HM489 growth=?;Sfp gel opt=-52%;Sfp inh SAR2=14µM*;HSD17B4 counter=10%;ALDH1A1 counter=27µM*
O=c1nc(-c2ccccn2)sc2ccccc12,·,20µM*,·,·,·,·,?,
CCOC(=O)c1cccc(NC(=O)c2cc3cc4ccc(C)cc4nc3s2)c1,3%,1%,i,1,i,i,·,
COc1c(C)c(C(=O)c2ccc(N)c(C(=O)O)c2)n2ccccc12,·,-12%[57.5 µM],·,·,·,·,-12%,
CCc1ccc(NC(=O)Cn2c(=O)c3cccn3c3ccccc32)cc1,-1%,-7%,i,-25,i,i,·,
CC1=C(c2ccc(C)cc2)S(=O)(=O)NC1=NCc1ccccc1Cl,-1%,-3%,i,-8,-5%,i,·,
O=C(NCCC1=CCCCC1)C1CCN(C(=O)N2CCOc3ccc(Cl)cc32)CC1,4%,?,i,-14,-9%,i,·,
COc1ccc(-c2cc3c(C)nc(N)nc3n(C3CCC(OCCO)CC3)c2=O)cn1 (stereo unspecified),·,0%,·,·,-17%,·,?,
COc1c(C(C)C)c(O)c(O)c2c1C(OC)[C@H]1OC(=O)[C@@]23CCCC(C)(C)[C@H]13 (stereo partly specified),·,12%[29.8 µM],·,·,·,·,-10%[38.3 µM],

# Assay outcomes deposited in PubChem BioAssay by National Center for Advancing Translational Sciences (NCATS).
